# Screening data as filed in PubChem BioAssay.
# BioA inh: BioA (M. tuberculosis) enzyme inhibition. AID 602481. actives 0.096% (n = 360,000). inhibition, % at 9.99 µM. purified M. tuberculosis BioA enzyme, plate reader; in the data active = inhibition above about 40%
# TcdB GH inh: TcdB glycohydrolase inhibition; P18177; TcdB glycohydrolase enzymatic assay, plate reader; inhibition, % at 9.99 µM; actives 0.24% (n = 350,000); in the data active = inhibition above about 10%
# DUSP3 inh: inhibitors of human VHR1 phosphatase (DUSP3); inhibition, % at 13.3 µM; actives 0.52% (n = 290,000); P51452; recombinant VHR phosphatase, pNPP absorbance; in the data active = inhibition above about 50%
# Target sequence (P51452 whole entry, looked up): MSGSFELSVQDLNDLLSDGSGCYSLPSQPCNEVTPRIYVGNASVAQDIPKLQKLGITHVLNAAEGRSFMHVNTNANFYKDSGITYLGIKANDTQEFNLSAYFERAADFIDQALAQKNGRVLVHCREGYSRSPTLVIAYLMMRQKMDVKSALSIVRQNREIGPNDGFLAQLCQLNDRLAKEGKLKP
# Vc quorum ag: quorum light induction in luxS cqsA deficient V. cholerae; actives 0.16% (n = 350,000); AID 588436; V. cholerae BH1578 lux reporter, luminescence, 6 h; activation, % at 18.7 µM; in the data active = activation mostly above about 9.7%, no sharp cut-off
# Y pestis TopoI: blocks Yersinia pestis topoisomerase I activity. Y. pestis Topo-I cleavage product accumulation, plate reader. activity, % at 10 µM. actives 0.064% (n = 360,000). AID 504884; in the data active = activity above about 50%, passing the limit was not always enough
# * hit, by the source's call; i = inactive; nt = no result shown; ! = a repeat was not active. Most compounds without a hit are left out; they make up all but 0.73% or so of the library.
SMILES,BioA inh,TcdB GH inh,DUSP3 inh,Vc quorum ag,Y pestis TopoI
Cc1ccc(/C=C/C(=O)N2CCC(Cc3ccccc3)CC2)cc1,nt,nt,1,i,51*
COc1cccc(Nc2c(Nc3cccc(OC)c3)c(=O)c2=O)c1,-1,1,59*,-1,4
CC(C)NC(=O)Nc1cccc2c1O[C@@H](CN(C)Cc1ccccc1)[C@@H](C)CN([C@H](C)CO)C2=O,1,1,nt,nt,nt
C[C@@H]1CCCCO[C@H](CN(C)Cc2ccncc2)[C@H](C)CN([C@H](C)CO)C(=O)c2cc(NS(=O)(=O)c3ccccc3)ccc2O1,-1,-2,nt,nt,nt
C[C@H]1CN([C@@H](C)CO)C(=O)c2cc(-c3ccc(C(=O)N(C)C)cc3)cnc2O[C@H]1CN(C)C(=O)c1ccncc1,-1,-4,nt,nt,nt
CC(=O)Nc1nc(C)c(Oc2ccc(Cl)cc2Cl)c(=O)[nH]1,0,nt,5,17*,1
Cc1ccc(NC(=O)c2cc3ccccc3o2)cc1S(=O)(=O)N(C)C,3,nt,27,-3,4
Cc1ccc(S(=O)(=O)N(C)C[C@@H]2Oc3ccc(NC(=O)CCC(F)(F)F)cc3CC(=O)N([C@H](C)CO)C[C@@H]2C)cc1,-1,0,nt,nt,nt
CCC1CCCCN1CCCNC(=O)c1ccc2nc(N3CCC(C)CC3)sc2c1 (stereo not drawn),-1,1,51*,0,14
COCC(=O)Nc1ccc2c(c1)C(=O)N(C)C[C@@H](OC)[C@@H](C)CN(Cc1ccccc1OC)[C@H](C)CO2,0,-1,nt,nt,nt
COC(=O)Cc1ccc(NC(=S)N2CCN(c3cccc(O)c3)CC2)cc1,nt,nt,55*,0,-3
CCN1CCN(C(c2cccs2)C(C)NC(=O)c2cccc(OC)c2)CC1 (stereo not drawn),2,-5,9,-1,2
CCCCOCCCNC(=O)c1cccs1,-1,nt,2,-12,-1
COc1cc2c(cc1OC)-c1cc3ccc4c(c3c[n+]1CC2)OCO4,-24,0,-15,i,-11
COC(=O)[C@H](C)NC(=O)c1cc2c(cn1)[nH]c1ccccc12,-1,0,3,0,-4
C[C@@H]1CN([C@@H](C)CO)S(=O)(=O)c2ccc(-c3ccncc3)cc2O[C@H]1CN(C)Cc1ccccc1,0,0,nt,nt,nt
O=S(=O)(NC1CCCCC1N1CCC(O)CC1)c1ccccc1 (stereo not drawn),-2,0,58*,-1,3
CC1CN(C(=O)c2cc3cc(F)ccc3[nH]2)CC(C)O1 (stereo not drawn),0,1,53*,i,-2
Cc1ccn2c(Cc3ccccc3)c(-c3ccc(F)cc3)nc2c1,-1,10*,nt,0,43
O=C(NC[C@H]1[C@@H](c2ccccc2)[C@@H](CO)N1Cc1ccccn1)C1CCC1,3,nt,nt,nt,nt
COc1cccc(-n2c(SCC(=O)N3CCOCC3)nnc2-c2c[nH]c3ccccc23)c1,-1,11*,21,-1,10
Cc1ccc(S(=O)(=O)Nc2ccc3c(c2)CC(=O)N([C@H](C)CO)C[C@@H](C)[C@H](CN(C)C(=O)Nc2cccc4ccccc24)O3)cc1,-2,-1,nt,nt,nt
CCc1ccccc1NC(=O)c1cc(C)no1,-1,1,-15,i,-3
O=C(C[C@H]1CC[C@H](NS(=O)(=O)c2ccc(F)cc2)[C@@H](CO)O1)NCc1ccc(Cl)c(Cl)c1,3,1,nt,nt,nt
Clc1ccc2nc(N3CCNCC3)nc(-c3ccccc3)c2c1,-1,nt,52*,i,-4
SMILES,BioA inh,TcdB GH inh,DUSP3 inh,Vc quorum ag,Y pestis TopoI
O=C(N/N=C/c1ccncc1)NC12CC3CC(CC(C3)C1)C2,2,2,25,i,-1
CC1CCN(c2nc3ccc(C(=O)NCCCN4CCCCC4)cc3s2)CC1,0,0,37,0,5
CCCN(CCC)CCCNC(=O)c1cn(-c2ccc(OC)cc2)c(=O)c2ccccc12,-1,1,53*,-1,0
COc1ccccc1OCC(O)Cn1nc(C)cc1C (stereo not drawn),-1,nt,nt,i,-6
COc1ccc(-c2csc(NC(=O)c3ccccc3F)c2C(=O)O)cc1,nt,11*,-9,-1,11
CC(C)CNC(=O)COc1ncnc2ccccc12,nt,nt,43,1,-10
CCCNC(=O)[C@H]1[C@H](CO)[C@H]2Cn3c(ccc(C4=CCCC4)c3=O)[C@@H]1N2C(=O)C1CC1,-2,1,nt,nt,nt
CO[C@@H]1CN(C)C(=O)c2cc(NC(=O)Nc3ccccc3)ccc2OC[C@H](C)N(C(=O)CN(C)C)C[C@H]1C,0,1,nt,nt,nt
